Data reported in PubChem BioAssay AID504613 (National Center for Advancing Translational Sciences (NCATS), 2011).
Activity calls are given as the source filed them.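 Rule for the calls: active = clear growth inhibition over 72 hours in leukemia cell lines carrying a fused MLL gene, giving a fitted IC50; inactive = the rest.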

assay: Confirmation of Inhibitors Targeting the Menin-MLL Interaction in MLL Related Leukemias: Confirmation in an MLL leukemia cell growth assay; details: MV4-11 MLL-AF4 leukemia growth, MTT absorbance, 72 h; series mostly up to 50 µM
Description: qHTS Assay for Inhibitors Targeting the Menin-MLL Interaction in MLL Related Leukemias NIH Chemical Genomics Center [NCGC] NIH Molecular Libraries Probe Centers Network [MLPCN] MLPCN Grant: MH084875-01A1 Assay Submitter (PI): Jolanta Grembecka, Tomasz Cierpicki, University of Virginia Translocations of the MLL (Mixed Lineage Leukemia) gene are frequently found in human leukemias affecting both children and adults. Fusion of MLL to one of more than 60 genes results in generation of oncogenic proteins upregulating Hox genes, which are vital to blood cell development. Patients harboring fusion of the MLL gene suffer from aggressive leukemias and respond poorly to available therapies. All of the oncogenic fusion proteins have a preserved N-terminal fragment of MLL that has been identified to interact with menin. It has been recently discovered that association with menin is critical to the leukemogenic activity of the MLL fusion oncoproteins. […] We have developed and optimized a fluorescence polarization-based assay for the identification of Menin-MLL inhibitors. […]
Inhibition of cell proliferation in the MLL leukemia cells: MV4-11 (MLL-AF4), ML-2 (MLL-AF6) KOPN-8 (MLL-ENL) induced by compound measured after 72h treatment, as detected by the MTT cell viability assay. […] Plates were read for absorbance at 570 nm using a PHERAstar BMG microplate reader. […]

Structure (SMILES)	IC50
N#Cc1ccc(OCCCN2CCC(C(O)(c3ccccc3)C3CCCC3)CC2)cc1 (configuration not stated)	12.8 µM (active)
N#Cc1ccc(OCCCN2CCC(C(O)c3ccccc3)CC2)cc1 (configuration not stated)	inactive
